Assay outcomes deposited in PubChem BioAssay by Fisher Drug Discovery Resource Center.
mcGAS MS inh: blocks mouse cGAS cGAMP production. recombinant mouse cGAS, cGAMP by RapidFire MS. Q8C6L5. inhibition, % at 12.5 µM. AID 1259397. 0.18% of 130,000 active;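 active means inhibition of cGAS enzyme activity at or above 60%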;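 further: enzyme stimulated by 45 bp dsDNA with ATP and GTP substrates; cGAMP share of summed cGAMP plus half ATP and half GTP signals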
Target sequence (Q8C6L5 whole entry, looked up): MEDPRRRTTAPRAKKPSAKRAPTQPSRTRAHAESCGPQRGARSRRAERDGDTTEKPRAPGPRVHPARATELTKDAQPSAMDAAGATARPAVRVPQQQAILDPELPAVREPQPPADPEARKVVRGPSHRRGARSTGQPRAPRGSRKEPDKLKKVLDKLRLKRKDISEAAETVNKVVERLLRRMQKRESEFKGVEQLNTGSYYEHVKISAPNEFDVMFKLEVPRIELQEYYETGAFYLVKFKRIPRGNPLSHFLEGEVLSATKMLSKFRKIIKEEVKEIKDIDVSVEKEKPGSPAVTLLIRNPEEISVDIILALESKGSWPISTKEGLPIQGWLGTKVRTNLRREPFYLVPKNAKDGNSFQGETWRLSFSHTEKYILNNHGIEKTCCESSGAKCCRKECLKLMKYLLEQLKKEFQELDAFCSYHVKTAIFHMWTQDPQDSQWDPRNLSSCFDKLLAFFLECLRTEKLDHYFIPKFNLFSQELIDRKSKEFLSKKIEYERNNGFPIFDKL
An asterisk follows results filed as active; ! = not active in a repeat. Only a selection was taken, and hits are over-represented in it overall.

SMILES	mcGAS MS inh
CCc1ccc(C2COCCN2C(=O)Cc2c(C)noc2Cl)o1 (stereo not drawn)	-3
Cc1nc2nc(C)c(Br)c(=O)n2[nH]1	69*
COc1ccc(-c2ccc(/C=C3\SC(=S)NC3=O)o2)c([N+](=O)[O-])c1	65*
O=C(Nc1nnc(C2CC2)s1)c1ccc(F)cc1Br	3
Cc1[nH]n(-c2nc3ccccc3[nH]2)c(=O)c1C	29
O=C(C1CC2CCC1C2)N1CCN(c2ccc(C(F)(F)F)cn2)CC1 (stereo not drawn)	-7
CCCCC(=O)Nc1ccc(N2CCOCC2)cc1	-6
Nc1c(C=C2C=CC(=O)C=C2)c(=O)nc2sc(-c3ccccc3Cl)nn12	50
CCc1nn2c(N)c(C=C3C=CC(=O)C=C3)c(=O)nc2s1	89*
CCCCc1nc(CN2CCCN(Cc3nccn3C)CC2)no1	-28
N#CC1C(=N)SC(=N)C(C#N)C1c1ccc([N+](=O)[O-])cc1 (stereo not drawn)	62*
CC(=O)Oc1ccc(CN2C(=O)C(C)(C)ON=C2c2ccc(C)cc2)cc1	87*
O=c1oc2ccc(O)cc2c2c1NCCC2	-26
CC(C)(O)C#Cc1ccc(C(=O)N2CCC(Oc3ncccn3)CC2)cc1	-3
CCCS(=O)(=O)N1CCCN(C)c2nc3ccccc3nc21	2
Cc1nc2ccccc2c(C)c1CC(=O)NCCCn1ccnc1	-7
Cc1ccc([N+](=O)[O-])cc1N=Cc1nc(-c2ccccc2F)oc1O	81*
N#Cc1cccc(NN=C2CCN(c3ccc(F)cc3)CC2)c1	89*
Cn1nc2n(c1=O)CC(C(=O)Nc1cnc3n1CCCC3)CC2 (stereo not drawn)	-23
Cc1coc(-c2ccc(C)c(NC(=O)c3cccc(NS(C)(=O)=O)c3)c2)n1	-9
OCc1cc(O)c2c(O)c3c(O)cccc3c(O[C@@H]3O[C@H](CO)[C@H](O)[C@@H](O)[C@H]3O)c2c1	-6
O=C1CCCN1CCCNc1ncc(F)c(N2CCOCC2)n1	-17
CCn1c(C2CCCNC2)nn(Cc2cc(OC)ccn2)c1=O (stereo not drawn)	61*!
CN(CCNC(=O)c1ccn(-c2ccccc2Cl)n1)C1CC1	2
Cc1ccccc1C(=O)O/N=C1/C(=O)c2ccccc2-c2ccccc21	70*
SMILES	mcGAS MS inh
Cc1ccc(C2([N+](=O)[O-])C(=O)c3ccccc3C2=O)cc1	90*
O=C(O)C1Sc2[nH]c(=O)sc2C2c3cc(Cl)cc(Cl)c3OC(=O)C12 (stereo not drawn)	57
CCOC(=O)c1nsc(C(=O)OCC)c1N	-14
O=C(CCc1nnc(Cc2ccc3c(c2)OCO3)o1)N1CCc2ccccc2C1	6
Nc1c(C=C2C=CC(=O)C=C2)c(=O)nc2sc(-c3ccccc3)nn12	51
O=C1/C(=C\c2cccnc2)CSc2ccc(Br)cc21	6
Cc1cccn2c(CNC(=O)CSc3ncccn3)cnc12	-8
Cn1c(=O)c2[nH]c(/C=N\NC(N)=S)nc2n(C)c1=O	16
OCc1ccccc1-c1ccc(NC2CCCC2)nn1	-15
N#Cc1ccc([N+](=O)[O-])c(O)c1	-8
CCCNC(=O)NC(=O)Cn1cnc2c1c(=O)n(C)c(=O)n2C	0
Cc1ccc(C(=O)Nc2ccc(S(=O)(=O)O)c3cc(S(=O)(=O)O)cc(S(=O)(=O)O)c23)cc1NC(=O)c1cccc(NC(=O)Nc2cccc(C(=O)Nc3cc(C(=O)Nc4ccc(S(=O)(=O)O)c5cc(S(=O)(=O)O)cc(S(=O)(=O)O)c45)ccc3C)c2)c1	93*
O=C(Nc1nc(-c2ccc(Cl)s2)cs1)c1cccs1	-16
Cc1c(C(=O)N2CCN(C)C3(CCN(C)CC3)C2)nnn1Cc1ccccc1	-8
COCCN1C(=O)C2(NCCS2)c2ccccc21 (stereo not drawn)	-11
COC(=O)c1c(N2C(=O)C=CC2=O)sc2c1CCCC2	91*
Cc1c(C(=O)Nc2cccc(C(C)O)c2)ncn1Cc1ccc(Cl)cc1 (stereo not drawn)	-10
Cc1nc2c(cc(O)c3ccsc32)s1	-5
COc1ccc2[nH]c(=O)c(CN3CCCOC(Cn4cccn4)C3)cc2c1 (stereo not drawn)	-13
CN1C(CCl)Nc2cc(Cl)c(S(N)(=O)=O)cc2S1(=O)=O (stereo not drawn)	-6
c1ccc2c(c1)OCC(c1nn3c(CN4CCCCCC4)nnc3s1)O2 (stereo not drawn)	70*
CC(C)(C)c1ccc(C(=O)Nc2n[nH]c(C(F)(F)F)n2)cc1	-1
Cc1cc(-c2ccc(NN=C3C=Cc4c(S(=O)(=O)O)cc(S(=O)(=O)O)c(N)c4C3=O)c(C)c2)ccc1NN=C1C=Cc2c(S(=O)(=O)O)cc(S(=O)(=O)O)c(N)c2C1=O	95*
COc1cccc(C=CC(=O)c2ccc(Cl)c(Cl)c2)c1OC	9
CCn1c(O)c(C2=c3ccccc3=NC2=O)sc1=S	7
SMILES	mcGAS MS inh
N[n+]1cnn(CC(=O)c2ccccc2)c1	6
O=C(C1CC(=O)N(c2ccc3c(c2)OCO3)C1)N1CCCN(Cc2ccc(Cl)cc2)CC1 (stereo not drawn)	-12
CCOC(=O)C1C(C)=NC2=C(C(=O)CC(C)(C)C2)C1c1ccsc1 (stereo not drawn)	1
O=c1/c(=C/c2cccc([N+](=O)[O-])c2)sc2nc3cc(Br)cnc3n12	28
O=C(C1CC1c1ccc(Cl)c(Cl)c1)N1CCCn2ncnc21 (stereo not drawn)	96*
CC(C)Oc1ccccc1C=C1C(=O)OC(c2ccccc2)OC1=O (stereo not drawn)	-9
COc1c(Cl)cc(C(=O)NCCn2cccc2)cc1Cl	-3
O=C(Nc1nnc(-c2ccc(Cl)s2)o1)c1cccc(F)c1	-6
CC(C)c1cc(N(C)CCCN2CCOCC2)n[nH]1	-1
COc1cc(C)c(-n2cnc3ccccc32)cc1C	60
CCOC(=O)c1cc(C)cc(Br)c1NC(=O)c1c(F)cccc1F	-10
O=C(O)c1ccc2cc[nH]c2c1	-8
Cc1ccc2c(C(=O)N(C)C(C)c3ccccn3)cc(C)nc2c1 (stereo not drawn)	-22
COc1ccc(C(C2Sc3nc(C)nn3C2=O)N2CCC3(CC2)OCCO3)cc1 (stereo not drawn)	-3
CCn1cc(C(=O)O)c(=O)c2cc3c(cc21)OCO3	-9
Cc1cc(=O)oc2c(-c3cc(-c4cccs4)nc(N)n3)c(O)ccc12	-6
Nc1nncn1C(=O)c1ccc(Br)o1	82*
O=C(Nc1nccs1)C(Sc1ccccc1)c1ccccc1 (stereo not drawn)	-5
COc1cc([N+](=O)[O-])ccc1N=Cc1nc(-c2ccccc2F)oc1O	-11
O=C(Nc1n[nH]c(=S)s1)c1ccco1	27
O=c1[nH]c2c(-c3nc4ccccc4s3)c(O)cn2c2sc3c(c12)CCCC3	-8
CCN(CC)C(=S)SC(C)C(=O)NC1CC1 (stereo not drawn)	-4
COc1cc(-c2ccc(NN=C3C=Cc4c(S(=O)(=O)O)cc(S(=O)(=O)O)c(N)c4C3=O)c(OC)c2)ccc1NN=C1C=Cc2c(S(=O)(=O)O)cc(S(=O)(=O)O)c(N)c2C1=O	98*
CCC1NC(=O)c2cc(S(N)(=O)=O)c(Cl)cc2N1 (stereo not drawn)	94*
CCC(=O)Nc1ccc(C(=O)Cn2cc(Br)cn2)cc1	-1
SMILES	mcGAS MS inh
CCOC(=O)c1[nH]nc(-c2ccc(C)cc2)c1C	-13
COC(=O)C(=Cc1cc(C)n(CC(F)(F)F)c1C)C(C)=O	-12
CCN1C(=Cc2ccc3cc(C)ccc3[n+]2CC)Sc2ccccc21	11
CCCC(=O)N1CCC1(C)C(=O)Nc1ccc(Cl)c(Cl)c1 (stereo not drawn)	-10
CCOC(=O)CN1C(=O)CSC1=CC#N	82*
CN1CCC(N(C)c2nc(CCN)nc3ccccc23)C1 (stereo not drawn)	4
O=[N+]([O-])c1c(Nc2cc(Cl)ccc2Cl)cc(N2CCOCC2)c2nonc12	2
CCOC(=O)Cn1nc(C)c(C)c(C#N)c1=O	-7
Cc1ccc(NC(=O)C(C(C)C)N2CCN(C)CC2)cc1C (stereo not drawn)	1
c1cncc(COC2CCN(Cc3ccc(-c4ccn[nH]4)s3)CC2)c1	-6
